This passage reports Inhibition results from ChEMBL document CHEMBL4513146, “CO-ADD screening of Karazin Kharkiv National University (Ukraine) compounds”.

One experiment concerns Staphylococcus aureus. As to conditions: Concentration 32 ug.mL-1;; ASSAY_TEST Inhibition of Bacterial Growth; detection method Absorption (OD600); MEDIA CAMHB; plate type 384well; NBS; CORNING #3640; time 18 hr.
A further experiment deals with Escherichia coli. As to conditions: Concentration 32 ug.mL-1;; ASSAY_TEST Inhibition of Bacterial Growth; detection method Absorption (OD600); MEDIA CAMHB; plate type 384well; NBS; CORNING #3640; time 18 hr.

Results with a measured potency or affinity are listed apart.

Turning to `COc1cccc(-n2ccn3c(SCC(=O)Nc4ccc(C(C)C)cc4)nnc3c2=O)c1`, the Inhibition (usually the drop in the measured response relative to a control, in per cent) in the experiment on Staphylococcus aureus is recorded as 0.38%; with Escherichia coli, -24.97%.
The like results for `CCCNC(=O)CSc1nnc2c(=O)n(-c3ccc(F)cc3)ccn12` were, in that order, -5.35% and -1%.
Regarding `CCCCOc1ccc(-c2cc3c4nnc(SCC(=O)Nc5ccc(F)cc5)n4ccn3n2)cc1`, the Inhibition with Staphylococcus aureus is listed as 2.53%; in the experiment with Escherichia coli it was -6.79%.
For `CCc1cccc(NC(=O)CSc2nnc3c(=O)n(-c4ccccc4)ccn23)c1`, the Inhibition with Staphylococcus aureus is given as 0.07%; with Escherichia coli, -11.7%.
For `CCN(C(=O)CSc1nnc2c3cc(-c4ccc(OC)cc4)nn3ccn12)c1ccccc1`, the Inhibition in the experiment on Staphylococcus aureus was 5.44%; in the experiment with Escherichia coli, -0.03%.
Consider `COc1cccc(NC(=O)Cn2nc3c(=O)n(-c4ccc(Br)cc4)ccn3c2=O)c1`, for which the Inhibition with Staphylococcus aureus is on record as -2.73%; with Escherichia coli, -3.42%.
For `Cc1ccc(NC(=O)Cn2nc3ccc(SC(C)(C)C)nn3c2=O)c(C)c1`, in that order: 13% and -1.14%.
The like results for `COc1ccc(OC)c(NC(=O)Cn2nc3c4cc(-c5ccc(F)cc5)nn4ccn3c2=O)c1` were, in that order, 7.29% and -2.37%.
The like results for `COc1ccc(-c2cc3c4nnc(SCC(=O)NCc5ccccc5)n4ccn3n2)cc1` were, in that order, -8.9% and -21.63%.
Consider `O=c1c2nnc(SCc3cccc(F)c3)n2ccn1-c1ccc(Br)cc1`, for which the Inhibition in the experiment with Staphylococcus aureus is 15.11%; in the experiment on Escherichia coli, -3.12%.
For `CCOc1ccc(NC(=O)Cn2nc3c(Sc4cccc(F)c4)nccn3c2=O)cc1`, in that order: 1.32% and -8.75%.
For `CCCCOc1ccc(-c2cc3c4nnc(SCC(=O)Nc5ccc(OC)cc5)n4ccn3n2)cc1`, in that order: -5.31% and -9.08%.
